Laboratory results as given in PubChem BioAssay (EPA / NIEHS).
Records with an inconclusive call do not appear. Active and inactive are the calls of the source. Rule for the calls, unless noted: active = hit-call score of the fitted dose curve at least 0.9, where 1 is the maximum; inactive = score below 0.9.

Legend:
[1] = target: CCAAT/enhancer-binding protein beta (Homo sapiens) (UniProt P17676); test: ATG_C_EBP_CIS: Attagene CIS-FACTORIAL HepG2 Assay for human CCAAT/Enhancer Binding Protein (C/EBP) beta (AID 2282927); settings: HepG2 Attagene cis-factorial transcription factor reporter; actives raise or lower the signal
CCAAT/enhancer-binding protein beta (Homo sapiens), sequence (P17676 whole entry, looked up): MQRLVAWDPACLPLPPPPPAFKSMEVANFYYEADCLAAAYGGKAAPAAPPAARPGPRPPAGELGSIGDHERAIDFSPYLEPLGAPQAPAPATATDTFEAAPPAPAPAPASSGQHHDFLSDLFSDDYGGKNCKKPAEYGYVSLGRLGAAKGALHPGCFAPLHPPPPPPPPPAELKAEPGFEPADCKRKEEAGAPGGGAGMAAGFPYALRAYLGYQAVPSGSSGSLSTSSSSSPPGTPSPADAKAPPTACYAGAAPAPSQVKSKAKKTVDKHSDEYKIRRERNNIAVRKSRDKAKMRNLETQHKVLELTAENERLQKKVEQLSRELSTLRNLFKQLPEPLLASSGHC
In short: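 Transiently transfected HepG2 (MRTU library, endogenous TF-driven promoters); 24 h dosing; total RNA → oligo(dT) RT → PCR → 6-FAM primer extension → HpaI digest → CE; fit bidirectionally vs DMSO.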

[2] = target: Aryl hydrocarbon receptor (Homo sapiens) (UniProt P35869); test: ATG_Ahr_CIS: Attagene CIS-FACTORIAL HepG2 Assay for human Aryl Hydrocarbon Receptor (Ahr) (AID 2282930); settings: HepG2 AhR cis-factorial reporter transcription; actives raise or lower the signal
Aryl hydrocarbon receptor (Homo sapiens), sequence (P35869 whole entry, looked up): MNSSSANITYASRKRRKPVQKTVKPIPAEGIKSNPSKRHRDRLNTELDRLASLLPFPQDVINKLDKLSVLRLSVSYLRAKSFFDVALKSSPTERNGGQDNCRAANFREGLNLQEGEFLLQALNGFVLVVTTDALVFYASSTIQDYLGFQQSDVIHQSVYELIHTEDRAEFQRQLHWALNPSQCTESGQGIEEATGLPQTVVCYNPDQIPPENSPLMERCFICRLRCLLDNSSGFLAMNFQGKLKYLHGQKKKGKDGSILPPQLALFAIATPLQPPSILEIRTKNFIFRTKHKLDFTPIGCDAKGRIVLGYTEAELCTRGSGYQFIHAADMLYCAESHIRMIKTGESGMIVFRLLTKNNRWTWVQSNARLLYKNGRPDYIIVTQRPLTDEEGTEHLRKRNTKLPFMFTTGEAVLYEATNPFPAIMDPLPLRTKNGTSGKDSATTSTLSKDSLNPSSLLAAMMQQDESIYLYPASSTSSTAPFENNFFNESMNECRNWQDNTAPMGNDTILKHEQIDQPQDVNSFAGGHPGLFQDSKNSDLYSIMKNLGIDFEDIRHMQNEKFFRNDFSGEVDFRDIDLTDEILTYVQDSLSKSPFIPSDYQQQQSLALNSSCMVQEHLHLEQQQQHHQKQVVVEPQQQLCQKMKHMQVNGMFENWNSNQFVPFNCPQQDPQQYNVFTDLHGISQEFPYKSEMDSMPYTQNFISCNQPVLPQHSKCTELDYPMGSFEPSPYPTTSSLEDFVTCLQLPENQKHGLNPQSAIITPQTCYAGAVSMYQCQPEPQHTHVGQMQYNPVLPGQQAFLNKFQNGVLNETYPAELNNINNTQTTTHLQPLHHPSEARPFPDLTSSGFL
In short: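 Read-out: reporter mRNA quantified by RT-PCR with fluorescent primer extension and capillary electrophoresis. Human HepG2 liver cells carried transfected cis-promoter reporter units and were exposed to chemical for 24 h; gain or loss fitted relative to DMSO.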

[3] = ATG_EGR_CIS: Attagene CIS-FACTORIAL HepG2 Assay for human Early Growth Response 1 (EGR1) (AID 2282938); settings: HepG2 Attagene CIS-FACTORIAL EGR reporter mRNA; actives raise or lower the signal
In short: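 HepG2 cells transiently transfected with cis-element-driven multiplexed reporter units, dosed for 24 h. EGR1-element reporter mRNA quantified by RT-PCR, 6-FAM labelling, HpaI digestion and capillary electrophoresis; bidirectional fit versus DMSO.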

[4] = ATG_ISRE_CIS: Attagene CIS-FACTORIAL HepG2 Assay for human Interferon Regulatory Factor 1 (IRF1) binding to an Interferon-Stimulated Response Element (ISRE) (AID 2282948); settings: HepG2 ISRE cis-reporter (Attagene), mRNA transcription readout; actives raise or lower the signal
In short: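 Quantitation relies on labelled RT-PCR fragments separated by capillary electrophoresis. Human HepG2 cells bearing cis-promoter reporter constructs were treated 24 h; DMSO served as baseline for bidirectional fitting.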

[5] = target: Hypoxia-inducible factor 1-alpha (Homo sapiens) (UniProt Q16665); test: ATG_HIF1a_CIS: Attagene CIS-FACTORIAL HepG2 Assay for human Hypoxia Inducible Factor 1 (HIF1A) (AID 2282951); settings: HepG2 Attagene cis-factorial HIF1a reporter transcription; actives raise or lower the signal
Hypoxia-inducible factor 1-alpha (Homo sapiens), sequence (Q16665 whole entry, looked up): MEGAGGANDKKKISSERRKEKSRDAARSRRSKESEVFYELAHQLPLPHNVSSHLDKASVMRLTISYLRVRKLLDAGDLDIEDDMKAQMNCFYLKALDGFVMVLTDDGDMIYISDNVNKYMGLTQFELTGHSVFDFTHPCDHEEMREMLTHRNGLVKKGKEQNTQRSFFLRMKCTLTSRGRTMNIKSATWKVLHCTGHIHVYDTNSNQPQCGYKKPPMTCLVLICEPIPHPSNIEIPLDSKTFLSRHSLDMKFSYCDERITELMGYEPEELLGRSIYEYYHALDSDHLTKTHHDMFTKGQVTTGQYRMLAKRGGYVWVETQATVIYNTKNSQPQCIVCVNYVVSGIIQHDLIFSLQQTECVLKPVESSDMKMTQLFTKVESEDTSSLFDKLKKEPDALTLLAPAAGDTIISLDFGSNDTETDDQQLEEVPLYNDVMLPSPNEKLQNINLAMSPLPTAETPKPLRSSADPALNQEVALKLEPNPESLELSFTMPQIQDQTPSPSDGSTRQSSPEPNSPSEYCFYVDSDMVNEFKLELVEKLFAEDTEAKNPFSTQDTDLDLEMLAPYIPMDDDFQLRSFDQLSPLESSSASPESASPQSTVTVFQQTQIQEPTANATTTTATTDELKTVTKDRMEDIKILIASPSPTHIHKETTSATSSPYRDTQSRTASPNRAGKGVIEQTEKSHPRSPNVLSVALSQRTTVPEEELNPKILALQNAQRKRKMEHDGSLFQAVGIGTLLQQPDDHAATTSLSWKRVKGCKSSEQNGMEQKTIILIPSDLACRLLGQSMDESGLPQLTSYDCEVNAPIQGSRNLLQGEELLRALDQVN
In short: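 HepG2 cells transiently transfected with multiple cis-regulated reporter transcription units measure endogenous transcription factor activity. After 24 h exposure, reporter mRNA is quantified by RT-PCR with 6-FAM labelling, HpaI digestion and capillary electrophoresis. Bidirectional fitting against DMSO.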

[6] = target: Heat shock factor protein 1 (Homo sapiens) (UniProt Q00613); test: ATG_HSE_CIS: Attagene CIS-FACTORIAL HepG2 Assay for human Heat Shock Transcription Factor 1 (HSE) (AID 2282953); settings: HepG2 HSE cis-reporter, Attagene RNA transcription; actives raise or lower the signal
Heat shock factor protein 1 (Homo sapiens), sequence (Q00613 whole entry, looked up): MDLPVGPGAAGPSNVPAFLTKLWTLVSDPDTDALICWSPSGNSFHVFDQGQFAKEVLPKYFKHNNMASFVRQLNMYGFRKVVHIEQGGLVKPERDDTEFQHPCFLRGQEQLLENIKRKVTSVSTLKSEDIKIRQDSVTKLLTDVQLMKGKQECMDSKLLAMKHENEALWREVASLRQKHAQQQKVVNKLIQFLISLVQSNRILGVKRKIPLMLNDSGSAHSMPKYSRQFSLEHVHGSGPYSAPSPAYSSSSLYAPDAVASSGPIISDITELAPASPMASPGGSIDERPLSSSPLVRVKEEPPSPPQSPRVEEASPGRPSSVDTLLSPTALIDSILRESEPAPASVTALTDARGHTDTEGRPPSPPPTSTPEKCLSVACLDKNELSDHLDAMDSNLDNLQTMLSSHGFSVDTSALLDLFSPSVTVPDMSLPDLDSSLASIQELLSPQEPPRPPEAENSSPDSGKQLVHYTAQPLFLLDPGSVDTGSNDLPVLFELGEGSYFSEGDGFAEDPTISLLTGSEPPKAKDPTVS
In short: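 After a 24 h incubation with test chemical, transfected HepG2 cells were harvested for RNA; reporter transcripts were measured by RT-PCR and capillary electrophoresis. Values reflect gain or loss of signal relative to DMSO.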

[7] = target: X-box-binding protein 1 (Homo sapiens) (UniProt P17861); test: ATG_Xbp1_CIS: Attagene CIS-FACTORIAL HepG2 Assay for human X-box Binding Protein 1 (XBP1) (AID 2282972); settings: HepG2 XBP1 cis-element reporter, Attagene multiplex; actives raise or lower the signal
X-box-binding protein 1 (Homo sapiens), sequence (P17861 whole entry, looked up): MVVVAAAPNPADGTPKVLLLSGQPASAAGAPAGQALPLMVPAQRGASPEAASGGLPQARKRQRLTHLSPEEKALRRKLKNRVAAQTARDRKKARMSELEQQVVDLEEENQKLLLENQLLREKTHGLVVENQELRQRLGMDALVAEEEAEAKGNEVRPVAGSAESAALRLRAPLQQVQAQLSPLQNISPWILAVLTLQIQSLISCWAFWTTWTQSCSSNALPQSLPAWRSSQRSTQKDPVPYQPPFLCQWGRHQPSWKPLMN
In short: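 After a 24-hour chemical exposure of HepG2 cells carrying cis-regulated reporters, reporter mRNA levels are assessed. Quantification uses RT-PCR, 6-FAM labelling and capillary electrophoresis. Gain- or loss-of-signal is fitted against DMSO.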

[8] = target: Transcriptional activator Myb (Homo sapiens) (UniProt P10242); test: ATG_Myb_CIS: Attagene CIS-FACTORIAL HepG2 Assay for human Myeloblastosis (Myb) Proto-Oncogene Transcription Factor (AID 2282986); settings: HepG2 Attagene CIS-FACTORIAL Myb reporter transcription; actives raise or lower the signal
Transcriptional activator Myb (Homo sapiens), sequence (P10242 whole entry, looked up): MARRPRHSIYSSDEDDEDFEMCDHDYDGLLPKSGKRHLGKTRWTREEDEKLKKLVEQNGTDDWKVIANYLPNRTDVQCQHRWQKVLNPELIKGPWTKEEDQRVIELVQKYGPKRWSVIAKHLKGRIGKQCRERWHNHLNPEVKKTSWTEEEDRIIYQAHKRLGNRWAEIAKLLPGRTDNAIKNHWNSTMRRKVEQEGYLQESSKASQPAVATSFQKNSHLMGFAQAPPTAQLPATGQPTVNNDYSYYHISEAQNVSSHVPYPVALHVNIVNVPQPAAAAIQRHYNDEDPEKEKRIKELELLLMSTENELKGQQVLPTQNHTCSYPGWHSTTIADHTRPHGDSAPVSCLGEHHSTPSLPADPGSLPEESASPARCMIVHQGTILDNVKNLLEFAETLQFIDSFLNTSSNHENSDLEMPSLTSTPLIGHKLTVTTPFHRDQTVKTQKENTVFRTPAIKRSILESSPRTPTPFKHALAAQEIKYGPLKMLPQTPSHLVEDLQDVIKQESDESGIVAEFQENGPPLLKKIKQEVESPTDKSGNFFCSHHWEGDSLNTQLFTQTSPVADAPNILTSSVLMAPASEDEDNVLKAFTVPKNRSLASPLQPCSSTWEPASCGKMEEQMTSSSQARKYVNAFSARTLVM
In short: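 Transiently transfected HepG2 cells carrying a multiplexed cis-promoter reporter set report endogenous Myb activity after 24 h compound exposure. Reporter mRNA is read by RT-PCR with capillary electrophoresis of fluorescent products, fitted bidirectionally against DMSO.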

[9] = target: Nuclear respiratory factor 1 (Homo sapiens) (UniProt Q16656); test: ATG_NRF1_CIS: Attagene CIS-FACTORIAL HepG2 Assay for human Nuclear Respiratory Factor 1 (NRF1) Orphan Gene (AID 2282987); settings: HepG2 NRF1 cis-element reporter, Attagene multiplex; actives raise or lower the signal
Nuclear respiratory factor 1 (Homo sapiens), sequence (Q16656 whole entry, looked up): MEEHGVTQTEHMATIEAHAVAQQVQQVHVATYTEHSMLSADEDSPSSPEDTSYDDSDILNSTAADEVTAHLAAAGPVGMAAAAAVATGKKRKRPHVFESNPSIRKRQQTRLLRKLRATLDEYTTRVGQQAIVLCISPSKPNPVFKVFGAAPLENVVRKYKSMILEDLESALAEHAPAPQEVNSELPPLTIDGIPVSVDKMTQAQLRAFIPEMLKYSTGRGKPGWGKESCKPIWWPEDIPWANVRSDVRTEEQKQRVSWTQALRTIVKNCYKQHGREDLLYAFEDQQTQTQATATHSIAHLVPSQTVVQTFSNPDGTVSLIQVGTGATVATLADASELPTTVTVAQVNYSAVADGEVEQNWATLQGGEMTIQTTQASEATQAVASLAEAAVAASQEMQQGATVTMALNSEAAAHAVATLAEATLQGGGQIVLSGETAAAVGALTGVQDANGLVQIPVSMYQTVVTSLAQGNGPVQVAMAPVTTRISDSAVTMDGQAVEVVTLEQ
In short: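 HepG2 cells transiently transfected with multiple cis-regulated reporter units, exposed 24 h. Reporter mRNAs measured by RT-PCR, fluorescent labelling, HpaI digestion and capillary electrophoresis; bidirectional fitting against DMSO.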

[10] = ATG_NFI_CIS: Attagene CIS-FACTORIAL HepG2 Assay for human Nuclear Factor I (NFI) (AID 2282989); settings: HepG2 cis-regulatory reporter, NFI response element transcription; actives raise or lower the signal
In short: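 After transient transfection of HepG2 with cis-promoter reporter constructs and 24 h dosing, RNA is reverse-transcribed, amplified, 6-FAM end-labelled and HpaI-digested before capillary analysis. Bidirectional curve fitting against DMSO.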

[11] = ATG_NRF2_ARE_CIS: Attagene CIS-FACTORIAL HepG2 Assay for human Nuclear Factor Erythroid 2 Related Factor 2 (NFR2) response to Antioxidant Response Elements (ARE) (AID 2282992); settings: HepG2 Attagene ARE/NRF2 reporter, transcription factor activity; actives raise or lower the signal
In short: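 Cis-factorial assay: transfected HepG2 reporter library, 24 h dosing, mRNA readout via RT-PCR/CE; DMSO-referenced bidirectional analysis.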

[12] = ATG_Oct_MLP_CIS: Attagene CIS-FACTORIAL HepG2 Assay for human Octamer-Binding Transcription Factor (Oct) (AID 2282993); settings: HepG2 Attagene cis-factorial Oct reporter, mRNA; actives raise or lower the signal
In short: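 Cells of the HepG2 line express promoter-controlled reporter sequences whose mRNA levels, after 24 h treatment, are measured by RT-PCR and capillary electrophoresis. Increases and decreases are scored relative to DMSO.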

[13] = target: Cellular tumor antigen p53 (Homo sapiens) (UniProt P04637); test: ATG_p53_CIS: Attagene CIS-FACTORIAL HepG2 Assay for human p53 Transcription Factor (AID 2282994); settings: HepG2 p53 cis-element reporter, Attagene mRNA; actives raise or lower the signal
Cellular tumor antigen p53 (Homo sapiens), sequence (P04637 whole entry, looked up): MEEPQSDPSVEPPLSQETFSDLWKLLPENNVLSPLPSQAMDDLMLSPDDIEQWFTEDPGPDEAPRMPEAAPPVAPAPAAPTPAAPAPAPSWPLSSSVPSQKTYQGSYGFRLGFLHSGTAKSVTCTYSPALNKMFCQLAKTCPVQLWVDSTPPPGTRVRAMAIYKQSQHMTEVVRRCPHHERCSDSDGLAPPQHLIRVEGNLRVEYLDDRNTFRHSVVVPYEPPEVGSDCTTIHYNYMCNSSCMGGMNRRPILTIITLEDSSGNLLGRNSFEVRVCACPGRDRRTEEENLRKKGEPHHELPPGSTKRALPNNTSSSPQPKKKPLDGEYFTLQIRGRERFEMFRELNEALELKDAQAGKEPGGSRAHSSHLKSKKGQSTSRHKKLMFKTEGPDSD
In short: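 Using HepG2 hepatoma cells carrying cis-acting multiplexed reporters, mRNA induction is detected after a 24 h exposure. Gain- and loss-of-signal responses are fitted relative to DMSO-treated cells.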

[14] = ATG_XTT_Cytotoxicity: Cytotoxicity Assessment in the Attagene TRANS-FACTORIAL HepG2 Assay (AID 2283584; active = hit-call score of the fitted dose curve at least 0.9, where 1 is the maximum)
In short: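 Transfect HepG2 with GAL4-UAS reporter units, dose compound, incubate 24 h, then measure viable cell number by XTT. Fit concentration response against DMSO baseline.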

[15] = ATG_CMV_CIS: Attagene CIS-FACTORIAL HepG2 Assay for human CMV (Internal Marker) (AID 2282928); settings: HepG2 CMV promoter reporter, transcription factor profiling; actives raise or lower the signal;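 note: endpoint acts as a background internal control marker rather than a target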
In short: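 Cell system: HepG2, transiently transfected multiple reporter units under cis promoters. Exposure: 24 h. Detection: RT-PCR, FAM labeling, HpaI digestion, capillary electrophoresis. Analysis: bidirectional, DMSO baseline.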

[16] = ATG_AP_1_CIS: Attagene CIS-FACTORIAL HepG2 Assay for human Activator Protein 1 (AP-1) (AID 2282931); settings: HepG2 Attagene cis-factorial AP-1 reporter mRNA; actives raise or lower the signal
In short: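 HepG2 cells transiently transfected with cis-element-driven reporter transcription units, dosed for 24 hours. Reporter mRNA measured by RT-PCR, 6-FAM labelling, HpaI digestion and capillary electrophoresis. Bidirectional fitting against DMSO baseline.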

[17] = ATG_GLI_CIS: Attagene CIS-FACTORIAL HepG2 Assay for human Zinc Finger Protein GLI1 (AID 2282945); settings: HepG2, Attagene cis-factorial reporter mRNA, GLI element; actives raise or lower the signal
In short: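 Transiently transfected HepG2 cells report endogenous transcription factor activity via cis-element-driven reporter units. After 24 h compound exposure, reporter mRNA was measured by RT-PCR with capillary electrophoresis; bidirectional fitting against DMSO baseline.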

[18] = ATG_M_06_CIS: Attagene CIS-FACTORIAL HepG2 Assay for M06 Transcription Factor (Internal Marker) (AID 2282950); settings: HepG2 Attagene CIS-FACTORIAL M06 internal marker reporter; actives raise or lower the signal
In short: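 Fluorescence-labelled RT-PCR products from cis-promoter reporter units, cut with HpaI and resolved by capillary electrophoresis, give the signal. Cells are human HepG2, dosed for 24 h. Serves as background control, fitted relative to DMSO.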

[19] = ATG_VDRE_CIS: Attagene CIS-FACTORIAL HepG2 Assay for human Vitamin D Receptor Element (VDRE) (AID 2282968); settings: HepG2 VDRE cis-reporter transcription, actives raise or lower the signal
In short: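 Cell-based multiplexed reporter format in human liver HepG2 cells, 24 h post-dose. Fluorescence from capillary electrophoresis of reporter cDNA gives the signal, with DMSO as negative control and baseline.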

[20] = ATG_TAL_CIS: Attagene CIS-FACTORIAL HepG2 Assay for human TAL Basal Promoter (AID 2282966); settings: HepG2 Attagene cis-factorial TAL promoter reporter; actives raise or lower the signal;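 note: background control endpoint measuring basal TAL promoter reporter mRNA not a specific factor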
In short: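 Readout: reporter mRNA, fluorescence by CE. System: HepG2, transient multi-reporter transfection, endogenous TF activity. Exposure: 24 h. Analysis: bidirectional, DMSO-normalized; background control.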

Measured: AC50

[Cl][Sb]([Cl])[Cl]
active: [3] 140 µM | [6] 169 µM | [7] 143 µM | [11] 1.72 µM | [13] 180 µM
not listed: [15] | [16] | [17] | [18] | [19] | [20]
inactive: all other assays above

CN(C)CCC#N
not listed: [2] | [20]
inactive: all other assays above

CCOC(=O)N(C)N=O
not listed: [1] | [4] | [11] | [14]
inactive: all other assays above

O=C(O)CCl
not listed: [2] | [13] | [15] | [17]
inactive: all other assays above

CC=Cc1ccc2c(c1)OCO2
not listed: [2] | [11] | [16]
inactive: all other assays above

Nc1ccccc1
not listed: [2] | [14]
inactive: all other assays above

COCC(=O)N(c1c(C)cccc1C)N1CCOC1=O
active: [19] 65.9 µM
not listed: [2] | [14]
inactive: all other assays above

c1cc(OCC2CO2)ccc1Cc1ccc(OCC2CO2)cc1 (stereo unspecified)
active: [4] 49.1 µM | [6] 62.6 µM | [19] 8.36 µM | [7] 19.8 µM | [11] 8.95 µM | [12] 25.3 µM | [13] 55.3 µM
not listed: [2] | [3] | [15] | [16] | [17]
inactive: all other assays above

CCC1CCC(=O)O1 (stereo unspecified)
not listed: [2] | [13]
inactive: all other assays above

C[C@]12CC[C@H]3[C@@H](CC[C@@]45O[C@@H]4C(O)=C(C#N)C[C@]35C)[C@@H]1CC[C@@H]2O
active: [3] 63.3 µM | [4] 100 µM | [5] 64.5 µM | [19] 33.9 µM | [7] 60 µM | [11] 58.9 µM | [12] 63.3 µM
not listed: [15]
inactive: all other assays above

CCC(Br)(CC)C(=O)NC(N)=O
not listed: [15] | [20]
inactive: all other assays above

[CH3][Sn]([CH3])([Cl])[Cl]
active: [6] 114 µM | [11] 63.8 µM
not listed: [3] | [4] | [13] | [14] | [15] | [17]
inactive: all other assays above

C=CC(=O)OC
not listed: [3] | [15] | [16]
inactive: all other assays above

CN(C)C(=O)C(c1ccccc1)c1ccccc1
not listed: [1] | [4] | [11]
inactive: all other assays above

O=C(CCl)c1ccccc1
active: [16] 59.3 µM | [4] 18.8 µM | [9] 54.4 µM | [11] 8.04 µM | [13] 58.6 µM
not listed: [1] | [3] | [17] | [18]
inactive: all other assays above
